This passage reports IC50 results from PubChem BioAssay AID651561 (Sanford-Burnham Center for Chemical Genomics, 2012).

The structures appear in SMILES notation. The list shows a part of the results. A number with no mark means an inactive call. The source made the active and inactive calls. Cut-off read from the data, not from the text of the source: active = IC50 below about 20 µM; inactive = the rest. A value given as a limit tells only on which side of the number the result lay.

A short description of the assay: blockers of mitochondrial swelling via MPTP – biochemical, absorbance, uHTS hits, dose response (AID 651561). Particulars: isolated mitochondria swelling.
By IC50 is commonly meant the concentration that gives 50% inhibition. For the molecule `CCCCOC(=O)CNc1nnc(SCC(=O)OCC)[nH]c1=O`, the IC50 was over 100 µM. Then `O=C(Nc1cccc(C(F)(F)F)c1)c1ccc(N2CCNCC2)c([N+](=O)[O-])c1`, with 8.28 µM (active); and `Cc1ccc(-c2noc(CCC(=O)Nc3ccccc3N3CCN(C)CC3)n2)cc1`, with 18.8 µM (active). Then `COc1ccc2sc(N(CCCN(C)C)C(=O)c3ccc(S(=O)(=O)N(C)C4CCCCC4)cc3)nc2c1`, with 7.47 µM (active); and `CN1CCC[C@@H]1CCO[C@](C)(c1ccccc1)c1ccc(Cl)cc1`, with 8.66 µM (active). The same measure for `CCCC[C@@H]1CN=C(N)N1CCc1cc(C(F)(F)F)cc(C(F)(F)F)c1`: 6.67 µM (active); for `O=C(COC(=O)c1ccccc1NC(=O)c1ccco1)Nc1ccc2c(c1)OC(F)(F)O2`: 23.5 µM.

As for `C[C@@H](CN1CCC[C@H]1CN1C(N)=NC[C@@H]1Cc1ccccc1)N1C[C@@H](Cc2ccccc2)N(CCCC2CCCC2)C1=N`, the concentration for half-maximal inhibition (IC50) was 3.54 µM (active). Regarding `FC(F)(F)COc1nc(N2CCCCC2)nc(N2CCNCC2)n1`, the 50% inhibitory concentration (IC50) was 18.9 µM (active). The same measure for `COc1ccc(/C=C(/CC(=O)Nc2ccc(C)cc2)c2nc3ccccc3s2)cc1`: 45.4 µM; for `COCCn1c(CN2CCC(Cc3ccccc3)CC2)nc2c1c(=O)n(C)c(=O)n2C`: 3.99 µM (active); for `CCOC(=O)c1c(NC(=O)CSc2cn(CC)c3ccccc23)sc2c1CCC2`: over 100 µM. Then `CN(C)Cc1ccc(F)cc1Sc1cc(Cl)ccc1Cl`, with 45 µM. On to `CN(C)Cc1ccccc1C1(O)c2ccccc2CSc2ccccc21` (centres undefined), for which the IC50 is 13.4 µM (active).
